Sampled rows, rich in hits. Any-hit rate of the full collection: about 6.1%.
Bst PK mod – pyruvate kinase (B. stearothermophilus) modulation | purified pyruvate kinase, luminescence ATP production; ribose 5-phosphate activator present at AC10 | Potency, µM | hit rate 1.2% among 51,000 | AID 361; in the data active = potency below about 11 µM; inconclusive = mostly about 12 µM to 25 µM;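 the screen sought inhibitors and activators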
Luciferase inh – blocks Photinus pyralis firefly luciferase activity | purified firefly luciferase, luminescence, 8 min | P08659 | hit rate 2.2% among 72,000 | AID 411 | Potency, µM (highest dose often 57.1 µM), usual class: inhibitors; note: nearly all actives have a fitted effect of over 40% in size
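Inhibition of light generation by firefly luciferase from ATP and luciferin was profiled with concentration-response curves per sample, ATP held at 10 uM within the enzyme's linear range. Plates were read by luminescence after an 8-minute ambient incubation.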
ERK AVP inh – vasopressin-driven ERK pathway inhibition; AID 995; HEK293-V1b, vasopressin-stimulated pERK AlphaScreen; hit rate 0.99% among 72,000; Potency, µM (highest dose often 57.5 µM), hits mostly inhibitors; note: nearly all actives have a fitted effect of over 55% in size
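Phosphorylated ERK1/2 detected via AlphaScreen bead proximity in lysates of V1b-expressing HEK293 cells given 25 nM vasopressin for 5 min after 30 min compound exposure (37 °C). AC50 from Hill equation; basal DMSO 0%, vasopressin 100%.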
Tau filament bind – tau filament binding; P10636; recombinant tau filaments, thioflavin S fluorescence, 15 h; filaments grown with octadecylsulfate alongside compound; Potency, µM (top dose mostly 57.1 µM); hit rate 2% among 71,000; AID 596;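 note: actives lower thioflavin S fluorescence by blocking filaments or displacing dye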
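Assay mix: 1 uM His-tagged tau, 30 uM sodium octadecylsulfate, thioflavine S dye in HEPES/NaCl/DTT buffer. Compound is added prior to the inducer. Fluorescence after 15 h at 37 C.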
Hsp90 Hop PPI – changes Hsp90-Hop TPR2A binding signal, up or down; Potency, µM (doses to about 57 µM); AID 595; AlphaScreen TPR2A-His6 binding biotin-Hsp90 C-terminal peptide; hit rate 0.44% among 71,000; active = well fitted curve in either direction with a large enough effect; inconclusive = small, poorly fitted or top-dose-only effect, or another doubt
15-hLO inh – blocks human 15-lipoxygenase activity; P16050; purified 15hLO-1, xylenol orange hydroperoxide absorbance; Potency, µM (top dose mostly 57.1 µM), usual class: inhibitors; hit rate 1.4% among 74,000; note: nearly all actives have a fitted effect of over 55% in size
Target sequence (P16050 whole entry, looked up): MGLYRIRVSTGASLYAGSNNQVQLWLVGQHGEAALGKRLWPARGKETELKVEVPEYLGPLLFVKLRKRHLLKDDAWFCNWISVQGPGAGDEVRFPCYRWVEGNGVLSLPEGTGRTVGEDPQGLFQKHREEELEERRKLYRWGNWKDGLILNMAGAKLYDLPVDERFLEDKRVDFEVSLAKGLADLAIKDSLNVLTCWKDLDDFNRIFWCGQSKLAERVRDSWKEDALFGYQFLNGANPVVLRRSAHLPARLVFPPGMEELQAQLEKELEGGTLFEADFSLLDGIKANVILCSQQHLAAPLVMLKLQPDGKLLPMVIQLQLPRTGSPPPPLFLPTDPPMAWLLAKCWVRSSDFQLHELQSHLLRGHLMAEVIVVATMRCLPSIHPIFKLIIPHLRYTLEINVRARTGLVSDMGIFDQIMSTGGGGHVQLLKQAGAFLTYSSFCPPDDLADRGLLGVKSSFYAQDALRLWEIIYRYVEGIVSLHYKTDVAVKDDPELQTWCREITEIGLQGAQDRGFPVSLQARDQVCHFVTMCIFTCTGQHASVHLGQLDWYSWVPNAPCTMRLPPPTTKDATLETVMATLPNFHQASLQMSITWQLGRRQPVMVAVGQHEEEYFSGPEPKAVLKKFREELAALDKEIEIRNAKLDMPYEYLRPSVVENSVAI
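Readout: Fe(III)-xylenol orange absorbance, 573-to-405 nm ratio as reaction progress. Enzyme 40 nM purified human 15hLO-1, substrate 50 uM arachidonic acid, 6 min RT after 15 min compound preincubation; Hepes pH 7.5 buffer with Triton X-100.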
Each line names hits and unclear results; the compound was inactive in the other large screens. Unless noted, calls come from the whole dose curve; as a rule, active = well fitted curve in the direction sought with a large enough effect; inconclusive = small, poorly fitted or top-dose-only effect, or another doubt; inactive = no such curve, though single readings can be large; an effect the other way counts as inactive or inconclusive.

O=C1CC(/C=C/c2ccco2)=Nc2ccccc2N1	Hsp90 Hop PPI inconclusive, 15-hLO inh 5µM (no result: Bst PK mod)
CC1(C)Cc2c(C#N)c(N3CCCC3)nc(-c3ccco3)c2CO1	Hsp90 Hop PPI 25.1µM (no result: Bst PK mod, ERK AVP inh)
O=C(O[C@@H]1Cc2c(O)cc(O)cc2OC1c1ccc(O)c(O)c1)c1cc(O)c(O)c(O)c1 (stereo not given in full)	15-hLO inh 6.3µM (no result: Bst PK mod, Luciferase inh, Tau filament bind, Hsp90 Hop PPI)
C=CCOc1c(CNc2nccs2)cccc1OCC	Bst PK mod inconclusive, Luciferase inh 12.6µM
COc1cc(C)c2c(=O)cc(-c3ccccc3)oc2c1	none (no result: Bst PK mod, Luciferase inh, Tau filament bind, Hsp90 Hop PPI)
COC(=O)c1cc(-c2ccc3ccccc3c2)[nH]c(=O)c1C#N	none (no result: Bst PK mod)
CC(C)C(c1nnnn1Cc1ccco1)N1CCN(c2nc3ccccc3s2)CC1 (stereo not given)	ERK AVP inh 2µM
CCN1C(=S)SC(=O)C1=C1C=C(C)OC(C)=C1	Tau filament bind 3.2µM
Cc1cc(N/C=C/C(=O)c2cccc3ccccc23)no1	Bst PK mod 9.3 (no result: ERK AVP inh, Tau filament bind, Hsp90 Hop PPI, 15-hLO inh)
COc1ccc(C2C(C(C)=O)=C(C)N=c3s/c(=C/c4ccc5c(c4)OCO5)c(=O)n32)cc1 (stereo not given)	Tau filament bind inconclusive
COc1cccc(Cn2c(=O)c(-c3cc(F)cc(F)c3)nc3cncnc32)c1	ERK AVP inh inconclusive, Tau filament bind 13µM (no result: Bst PK mod)
CC(=O)Oc1ccc(/C=C\C(=O)C[C@@H]2O[C@@H](Oc3cc(OC(C)=O)c4c(c3)O[C@@H](c3ccc(OC(C)=O)cc3)CC4=O)[C@H](OC(C)=O)[C@H](OC(C)=O)[C@@H]2OC(C)=O)cc1	Tau filament bind inconclusive (no result: Bst PK mod, ERK AVP inh, 15-hLO inh)
O=C1C(=O)c2ccccc2C(O)=C1C(CCc1ccccc1)C1=C(O)c2ccccc2C(=O)C1=O	15-hLO inh inconclusive (no result: Bst PK mod)
Cc1cc(-c2csc(NC(=O)c3ccc(=O)n(C)n3)n2)c(C)n1CC1CCCO1 (stereo not given)	Bst PK mod 9.1, Tau filament bind 7.9µM, 15-hLO inh inconclusive
COc1ccc(C2C(C#N)=C(N)Oc3cc(O)ccc32)cc1OC (stereo not given)	ERK AVP inh inconclusive, 15-hLO inh 10µM
O=C(O)CCN1Cc2ccccc2C1=O	15-hLO inh 20µM
O=C(OC1Cc2c(O)cc(O)cc2OC1c1cc(O)c(O)c(O)c1-c1c(C2Oc3cc(O)cc(O)c3CC2OC(=O)c2cc(O)c(O)c(O)c2)cc(O)c(O)c1O)c1cc(O)c(O)c(O)c1 (stereo not given)	15-hLO inh inconclusive (no result: Bst PK mod, Luciferase inh, Tau filament bind, Hsp90 Hop PPI)
c1ccc(CNc2nc3ccccc3[nH]2)cc1	Bst PK mod inconclusive, Luciferase inh 13µM
CN1CSC2=C(C#N)C(c3cccc(OCc4ccccc4)c3)CC(=O)N2C1 (stereo not given)	15-hLO inh 5µM (no result: Bst PK mod)
Cc1ccc2nc(C3CCN(C(=O)NCc4ccccc4)CC3)[nH]c2c1	none
C=CCn1c(SCC(=O)NCCCC)nc2scc(-c3ccco3)c2c1=O	15-hLO inh 5µM
CC1(C)CC(=O)C2=C(C1)OC(N)=C(C#N)C2C1CC=CCC1 (stereo not given)	15-hLO inh 32µM
Cc1cc(C)nc(SCCc2cccc[n+]2C)n1	none (no result: Bst PK mod)
CC(C)(C)NC(=O)Nc1ccc2nccnc2c1	Luciferase inh 16µM (no result: Bst PK mod)
CCOc1ccc2nc(N3CCCC(C(=O)N4CCN(CC)CC4)C3)sc2c1 (stereo not given)	Luciferase inh inconclusive (no result: Bst PK mod)
CCC1c2ccc(C)n2CCN1C(=O)Nc1ccccc1OC (stereo not given)	15-hLO inh 3.2µM (no result: Bst PK mod)
N#CC1=C(N)SC(N)=C(C#N)C1CCC1CCCCC1	15-hLO inh 15.8µM
CC(C)(C)NC(=O)c1ccc2nccnc2c1	none
CCCC(C(=O)NCc1ccco1)N(C(=O)CNS(=O)(=O)c1ccc(Cl)cc1)C1CCCC1 (stereo not given)	15-hLO inh 25µM
CN(C)c1nc(-c2ccc3c(c2)OCO3)nc2ccccc12	15-hLO inh inconclusive (no result: Bst PK mod)
CCOc1ccc2nc(NS(C)(=O)=O)sc2c1	Tau filament bind 16µM (no result: Bst PK mod)
COC(=O)c1[nH]c2cc(OC)c(OC)cc2c1NC(=O)CN1CCN(Cc2ccccc2)CC1	ERK AVP inh 10µM
COc1cc(/C=N/O)ccc1OCc1ccc(C(=O)O)cc1	Bst PK mod 0.39, Luciferase inh 0.32µM (no result: ERK AVP inh, Tau filament bind, Hsp90 Hop PPI, 15-hLO inh)
CCOC(=O)c1c(C)c(C(=O)Nc2ccc3c(c2)OCO3)c(C)n1C	none
CCOc1ccc2nc(NS(=O)(=O)c3ccc4c(c3)n(C)c(=O)n4C)sc2c1	ERK AVP inh inconclusive, 15-hLO inh inconclusive (no result: Bst PK mod)
COc1ccc(OCCSc2nnc(-c3ccccc3)n2N)cc1	15-hLO inh 13µM
NCCC[C@@H](CC(=O)N[C@@H]1CCCC[C@H]1C(=O)N[C@H](CC(=O)N[C@@H](CCC(=O)O)CC(=O)O)Cc1c[nH]c2ccccc12)NC(=O)C[C@H](Cc1ccccc1)NC(=O)[C@@H]1CCCC[C@H]1N	none (no result: Bst PK mod, Luciferase inh, ERK AVP inh, 15-hLO inh)
COc1cc(CNc2nc3ccccc3[nH]2)cc(OC)c1OC	none
Cc1nc2cnc(N3CCNCC3)nc2n(C2CC2)c1=O	none (no result: Bst PK mod)
CC1=C2[C@@H]([C@H](C)CC[C@H]2/C=C(\C)C(=O)O)[C@H](O)C1	none (no result: Bst PK mod, Luciferase inh)
CC1CCCCN1C(=O)CSc1nc2ccsc2c(=O)n1Cc1ccccn1 (stereo not given)	ERK AVP inh 25µM
Cc1ccc(C(=O)CSC2=C(C#N)C(c3ccco3)C3=C(CC(C)(C)CC3=O)N2)cc1 (stereo not given)	none
